# Giardia killer = Small Molecules that selectively kill Giardia lamblia: qHTS; Giardia lamblia trophozoite viability; activity change, % at 7.66 µM, hits read low; 340,000 tested, 0.15% active; in the data active = activity change below about -80%; inconclusive = between about -30% and that limit;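 note: parasites exposed to compound for two days anaerobically before the ATP read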
#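 Viability, read as ATP luminescence: trophozoites at 100 cells/well, compound added, 48 hrs anaerobic at 37 deg C, then 15-30 min room-temperature development before reading.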
# MCF10A rerep = A quantitative high throughput screen for small molecules that induce DNA re-replication in MCF 10a normal breast cells. Potency, µM (top dose mostly 46.1 µM), hits mostly activators. 350,000 tested, 2.9% active. MCF 10A DNA re-replication, Hoechst nuclear intensity, 48 h; note: nearly all actives have a fitted effect of over 50% in size
# Gal4-VP16 FLuc = VP16 counterscreen qHTS for inhibitors of ROR gamma transcriptional activity | AID 2546, 2010 | Drosophila S2 Gal4-VP16 UAS-luciferase, luminescence, 20 h | Potency, µM (highest dose often 53.6 µM), most hits filed as inhibitors | 310,000 tested, 3.5% active;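 note: Gal4-VP16 expression switched on by copper sulfate through the metallothionein promoter; nearly all actives have a fitted effect of over 50% in size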
# SW480 rerep = A quantitative high throughput screen for small molecules that induce DNA re-replication in SW480 colon adenocarcinoma cells; SW480 DNA re-replication, Hoechst DNA content imaging, 48 h; Potency, µM (doses to about 46.1 µM), usual class: activators; 340,000 tested, 1.8% active; AID 624297, 2012; note: nearly all actives have a fitted effect of over 55% in size
#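 Compounds, transferred as 23 nL by pin tool, were incubated with cells for 48 hr; DNA content per nucleus was then quantified by Hoechst staining and fluorescence plate imaging.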
# BCR signal inh = qHTS Assay to Find Inhibitors of Chronic Active B-Cell Receptor Signaling | ABC-DLBCL IkBa-CBG/CBR reporter, luminescence ratio, 4 h | Potency, µM (titrated, usually from 46.1 µM), usual class: inhibitors | 340,000 tested, 0.05% active; active = well fitted inhibition curve with a large enough effect in the signal ratio, with a control signal flat, not every such curve was filed as active; inconclusive = small, poorly fitted or top-dose-only effect, or effect the other way, or a change in a side signal; the % refers to the signal ratio
#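 TMD8 ABC-DLBCL cells carrying doxycycline-inducible green luciferase fused to IkappaBalpha plus unfused red luciferase were exposed to compounds (up to 46 uM) for 4 hrs at 37C. Activity came from the overlap-corrected green/red luminescence ratio.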
# RORgamma inh = qHTS for inhibitors of ROR gamma transcriptional activity; Nuclear receptor ROR-gamma (Mus musculus), P51450; Drosophila S2 Gal4-RORgamma UAS-luciferase reporter, 20 h; Potency, µM (doses to about 53.6 µM), hits mostly inhibitors; 310,000 tested, 5.4% active; note: nearly all actives have a fitted effect of over 60% in size
# Target sequence (P51450 whole entry, looked up, the tested form may be a part): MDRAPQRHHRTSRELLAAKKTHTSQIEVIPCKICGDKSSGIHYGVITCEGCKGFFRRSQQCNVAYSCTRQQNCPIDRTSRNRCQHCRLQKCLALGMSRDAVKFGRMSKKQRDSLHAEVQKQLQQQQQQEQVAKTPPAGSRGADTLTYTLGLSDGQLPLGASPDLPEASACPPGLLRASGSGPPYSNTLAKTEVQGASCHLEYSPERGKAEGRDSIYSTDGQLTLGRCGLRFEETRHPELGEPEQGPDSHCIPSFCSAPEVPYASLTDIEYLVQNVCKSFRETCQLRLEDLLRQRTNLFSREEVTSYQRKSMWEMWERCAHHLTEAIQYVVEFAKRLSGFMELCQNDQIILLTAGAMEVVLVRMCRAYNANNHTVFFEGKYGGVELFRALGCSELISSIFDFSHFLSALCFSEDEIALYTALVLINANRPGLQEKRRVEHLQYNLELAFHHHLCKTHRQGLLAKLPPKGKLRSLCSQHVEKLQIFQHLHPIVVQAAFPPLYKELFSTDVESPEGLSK
#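 Drosophila S2 cells stably expressing Gal4-DBD/mouse RORγ fusion under metallothionein promoter plus UAS-luciferase; compound 1 h, then 700 uM CuSO4 induction for 20 h at ambient temperature; inhibition read as reduced luminescence.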
# Numbers stand for hits; n = inactive; u = inconclusive; x = no result shown; ! = repeats disagree; [ ] = remark or other dose. Compounds with a hit are over-represented: about 8.3% of the library has one in this group of screens. Unless noted, calls come from the whole dose curve; as a rule, active = well fitted curve in the direction sought with a large enough effect; inconclusive = small, poorly fitted or top-dose-only effect, or another doubt; inactive = no such curve, though single readings can be large; an effect the other way counts as inactive or inconclusive.
SMILES,Giardia killer,MCF10A rerep,Gal4-VP16 FLuc,SW480 rerep,BCR signal inh,RORgamma inh
Cc1cc(Cl)ccc1OCC(=O)O,n,u,n,n,n,n
CCOC(=O)c1ncc2[nH]c3ccc(OCc4ccccc4)cc3c2c1COC,x,x,4.5µM,x,x,n
O=C(Nc1cccc(F)c1)N1CCC(c2ccccc2)CC1,u,u,n,n,u,n
CCCC(CCC)C(=O)OC1C[C@H]2CC[C@@H](C1)[N+]2(C)C (stereo not given in full),n,u,n,n,n,n
CCCOC(=O)c1c(N)n(Cc2cccs2)c2nc3ccccc3nc12,n,21µM,n,u,u,u
Cc1cccc(N2CCN(C(=O)c3ccc(CNc4c(N5CCC(C)CC5)c(=O)c4=O)cc3)CC2)c1C,n,n,n,n,u,n
Cc1o[nH]c(=O)c1C[C@H](N)C(=O)O,x,x,n,x,x,n
CCn1nc(-c2cccs2)nc2c(=O)n(C)c(=O)nc1-2,n,0.73µM,1.3µM,u,u,0.79µM
COc1ccc2c(c1)[nH]c1c(C)nccc12,n,u,u,u,u,8.9µM!
C=CC(C)=O,x,x,n,x,x,n
COc1ccc(CC2NC[C@H](O)[C@H]2OC(C)=O)cc1 (stereo not given in full),x,x,0.79µM,x,x,0.63µM
CN(C)C1CSSSC1,x,x,n,x,x,u
C=Cn1ccnc1P(=S)(c1ccc(N(C)C)cc1)c1nccn1C=C,n,n,u,n,u,10µM
C[C@H]1CCC/C=C/[C@@H]2C[C@H](O)C[C@H]2[C@H](O)/C=C/C(=O)O1,n,0.651µM!,n,u,u,n
O=[N+]([O-])c1ccc(N2CCNCC2)c2ncccc12,x,x,n,x,u,n
CN1C2CC(=O)CC1C(O)C2 (stereo not given),x,x,n,x,x,n
CCCCCCn1c(N)c(C(=O)NCCN2CCOCC2)c2nc3ccccc3nc21,n,0.82µM,u,21µM,n,u
CC(=O)OC[C@]12CCC(C)=C[C@H]1O[C@@H]1[C@H](O)[C@@H](OC(C)=O)[C@@]2(C)[C@]12CO2,u,n,0.0016µM,u,u,0.032µM
C[C@@H]1Cc2c(Cl)cc(C(=O)N[C@@H](Cc3ccccc3)C(=O)O)c(O)c2C(=O)O1,x,x,22.4µM,x,x,u
Nc1ncnc2c1nc(Sc1ccc(Cl)cc1)n2[C@@H]1O[C@@H]2COP(O)(=S)O[C@H]2[C@H]1O (stereo not given in full),x,x,n,x,x,n
CCOC(=O)C1=C(NC(=S)NC(=O)c2ccccc2)c2ccccc2CC12CCCC2,n,11.6µM,4.47µM,u,u,3.16µM
O=C(Cc1ccc(Cl)cc1)Nc1ccccc1N1CCN(C(=O)c2ccccc2)CC1,n,18µM,n,u,u,n
c1ccc2c(c1)CCNC2,x,x,n,x,x,n
CC(C)(C)c1cc([N+](=O)[O-])cc(C(C)(C)C)c1O,n,n,4.5µM,n,n,14µM
NC(=O)c1cc([N+](=O)[O-])cc([N+](=O)[O-])c1,n,n,n,u,x,n
SMILES,Giardia killer,MCF10A rerep,Gal4-VP16 FLuc,SW480 rerep,BCR signal inh,RORgamma inh
CCn1c(O)c(C(=O)CC2NCCc3ccccc32)c(=O)n(CC)c1=S (stereo not given),n,21µM,n,n,u,n
CCCCCn1c(N)c(C(=O)NCCN2CCOCC2)c2nc3ccccc3nc21,n,u,n,2.9µM,u,n
COc1ccc(/C=C/C=C2C(=O)NC(=S)NC2=O)cc1,n,5.8µM,x,16.4µM,x,x
C=CC(=O)OC,x,x,n,x,x,n
Clc1ccc(C(c2ccccc2Cl)C(Cl)(Cl)Cl)cc1 (stereo not given),x,x,n,x,x,n
CCCCN(C(=O)Oc1ccccc1)C1CCS(=O)(=O)C1 (stereo not given),n,n,n,n,n,u
O=Nc1c(O)c2ccccc2c2ccccc12,n,6.51µM,x,1.84µM,x,x
CC(=NCCc1c[nH]c2ccccc12)c1c(O)n(Cc2ccccc2)c(=O)[nH]c1=O,n,u,n,15µM,u,n
OC12ONC(c3ccccn3)C1N1CCC2CC1 (stereo not given),n,7.3µM,u,16µM,u,n
Cc1cc(C)c(Cn2c(C(=O)O)c(C=O)c3ccccc32)c(C)c1,n,6.5µM,n,u,u,u
CCC1Sc2ccccc2N(CC(=O)NCCC(C)C)C1=O (stereo not given),n,n,n,n,u,n
O=c1oc2ccccc2c(O)c1Cc1c(O)c2ccccc2oc1=O,x,n,n,n,x,n
CN(CC(=O)Nc1ccc(N2CCOCC2)cc1)CC(=O)Nc1cccc(C#N)c1,n,n,u,u,n,n
C[C@@]12C=CC(=O)C=C1CCC1C2CC[C@]2(C)C(=O)CCC12 (stereo not given in full),x,x,n,x,x,n
NC(Cc1ccc(Oc2cc(I)c(O)c(I)c2)c(I)c1)C(=O)O (stereo not given),x,n,n,n,x,n
COc1ccc(C(=O)Nc2ccccc2C(=O)Nc2ccccc2C(=O)O)cc1,u,u,n,n[1.84 µM],u,n
CC(C)OC(=O)c1c(N)n(CC2CCCO2)c2nc3ccccc3nc12 (stereo not given),n,n,n,n,n,n
Cc1ccc(S(=O)(=O)N2CCC(=O)N(CCOC(=O)Nc3cccc(Cl)c3)CC2)cc1,n,n,n,n,n,u
CCCCn1c(N)c(C(=O)OCCOC)c2nc3ccccc3nc21,n,u,n,u,n,n
Cc1cc(O)cc2c1O[C@](C)(CCC[C@H](C)CCC[C@H](C)CCCC(C)C)CC2,x,n,n,n,x,n
COC(=O)[C@@]1(OC)C[C@@H]2O[C@@]1(C)n1c3ccccc3c3c4c(c5c6ccccc6n2c5c31)C(=O)N(C)C4,x,x,n[10 µM],x,x,n[10 µM]

# Assay outcomes (PubChem)
